Source: PubChem (Sanford-Burnham Center for Chemical Genomics)
TWEAK Fn14 block: TWEAK-Fn14 signaling inhibition. AID 1159606. 2% of 360,000 active. inhibition, % at 10 µM. TWEAK-stimulated Fn14 reporter cells, luciferase luminescence, 8 h; in the data active means inhibition above about 50%
KKLEB cytotox: reduces viability of KKLEB cystic fibrosis airway cells; activity change (cytotoxicity), % at 5 µM; KKLEB CF airway cells viability, ATPlite luminescence, overnight; stronger effect = lower value; cells stimulated with P. aeruginosa culture filtrate; 0.36% of 360,000 active;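 active means corrected activity change at or below -50% at 5 µM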
Peg3 promoter: reduces Peg3 promoter-driven luciferase expression in HeLa; inhibition, % at 20 µM; 1.7% of 360,000 active; HeLa PEG-Prom luciferase reporter, luminescence, overnight;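 active means inhibition of at least 50% at 20 µM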
HIF-2a block: inhibitors of HIF-2a. 786-0 RCC cells HIF-2a reporter, luciferase luminescence, overnight. AID 624352. inhibition, % at 18.8 µM. 0.72% of 360,000 active;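 active means inhibition of the luminescence signal of 40% or more relative to plate controls, in a single-dose primary screen at 18.75 µM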
TROY signal inh: blocks TROY-dependent signaling in reporter cells. 0.98% of 360,000 active. Q293 LMP1-TROYcd NF-kB luciferase reporter, 4 h. AID 1347056. inhibition, % at 10 µM;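 active means compounds whose plate-normalised and pattern-corrected inhibition of the luciferase reporter signal at the single screening dose is 50% or more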
CF NFkB inh: cystic fibrosis NF-kB activation inhibition. inhibition, % at 5 µM. 0.86% of 360,000 active. KKLEB NF-kB-GFP reporter, PAF-induced, GFP fluorescence overnight;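 active means at least 50% inhibition at 5 µM, scaled per plate between neutral and stimulator controls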;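 further: PAF is a Pseudomonas aeruginosa culture filtrate used as stimulus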
Mdm2-MdmX confirm: confirmation of inhibitors of human Mdm2/MdmX interaction, set 2; shares compounds with HIF-2a block; SaOS-2 split-luciferase Mdm2/MdmX complementation, luminescence; inhibition, % at 8 µM; 99% of 740 active;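 active means mean inhibition of the luminescence signal across two replicates at or above 26 percent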
Target sequence (O15151 whole entry, looked up): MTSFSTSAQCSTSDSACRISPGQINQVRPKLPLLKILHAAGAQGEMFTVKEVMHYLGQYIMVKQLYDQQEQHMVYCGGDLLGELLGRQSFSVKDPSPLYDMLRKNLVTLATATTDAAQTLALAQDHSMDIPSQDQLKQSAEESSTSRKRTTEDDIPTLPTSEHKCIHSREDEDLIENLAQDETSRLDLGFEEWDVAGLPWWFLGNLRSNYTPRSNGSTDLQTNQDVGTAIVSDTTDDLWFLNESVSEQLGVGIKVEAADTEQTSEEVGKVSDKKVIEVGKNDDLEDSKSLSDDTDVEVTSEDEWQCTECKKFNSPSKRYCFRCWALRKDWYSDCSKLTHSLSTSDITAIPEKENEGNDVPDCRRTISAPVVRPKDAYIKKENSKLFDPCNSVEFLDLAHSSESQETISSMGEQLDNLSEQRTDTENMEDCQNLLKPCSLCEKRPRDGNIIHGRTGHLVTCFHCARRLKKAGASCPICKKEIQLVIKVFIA
Target sequence (Q00987 whole entry, looked up): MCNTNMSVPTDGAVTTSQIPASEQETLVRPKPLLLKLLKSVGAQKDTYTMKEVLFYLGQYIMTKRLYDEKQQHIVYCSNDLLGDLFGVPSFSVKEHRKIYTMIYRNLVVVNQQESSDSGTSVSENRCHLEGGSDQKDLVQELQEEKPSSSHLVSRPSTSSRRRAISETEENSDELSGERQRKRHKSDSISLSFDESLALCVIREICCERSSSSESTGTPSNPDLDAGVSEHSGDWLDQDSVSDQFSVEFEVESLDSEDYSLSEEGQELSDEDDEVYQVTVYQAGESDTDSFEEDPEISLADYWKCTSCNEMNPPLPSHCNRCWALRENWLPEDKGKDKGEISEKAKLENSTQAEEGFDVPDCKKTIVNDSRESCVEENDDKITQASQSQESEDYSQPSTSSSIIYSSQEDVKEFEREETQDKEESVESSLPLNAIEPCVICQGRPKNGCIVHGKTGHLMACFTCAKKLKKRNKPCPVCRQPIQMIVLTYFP
HIF-2a conf: HIF-2a inhibition, single concentration confirmation | shares compounds with HIF-2a block | 786-0 RCC cells, HIF-2a luciferase reporter luminescence, overnight | inhibition, % at 18.8 µM | 56% of 1,800 active;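 active means mean inhibition across four replicates of at least 40 percent at the single tested concentration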
HIF-1a cs: counter-screen for HIF-2a inhibitors: HIF-1a inhibition in MiaPaCa-2 cells. shares compounds with HIF-2a block. MiaPaCa-2 HIF-1a luciferase reporter, desferoxamine, overnight. inhibition, % at 18.8 µM. 72% of 1,800 active;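 active means mean inhibition of the reporter signal across four replicates at the single tested dose of 50% or more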
Each line names hits and unclear results; the compound was inactive in the other large screens (follow-up assays come after a bar, where shown). Most compounds without a hit are left out; they make up all but 4% or so of the library.

Cc1[nH]c(=O)c(C(=O)/C=C/c2ccccc2F)c2c1CCCC2	TWEAK Fn14 block 88.8, Peg3 promoter 110.5, HIF-2a block 90.4, TROY signal inh 50.4, CF NFkB inh 90.7 | Mdm2-MdmX confirm 103.2 | HIF-2a conf 92.3 | HIF-1a cs 99.8
COc1cccc(/C=C2/CCC(CN(C)C)C2=O)c1 (configuration not stated)	TWEAK Fn14 block 86, Peg3 promoter 96, HIF-2a block 60 | HIF-2a conf inactive | HIF-1a cs 103
COc1ccccc1NC(=O)c1nc(S(=O)(=O)Cc2ccccc2)ncc1Cl	TWEAK Fn14 block 74.3, KKLEB cytotox -85.3, Peg3 promoter 104.5, HIF-2a block 89.3, TROY signal inh 72.0, CF NFkB inh 82.9 | Mdm2-MdmX confirm 101.5 | HIF-2a conf 82.5 | HIF-1a cs 104.1
CC(=O)Nc1sc2c(c1CN1CCN(C)CC1)CCCC2	none
CC[C@@H]1CC2=C(C(=O)OC(C)(C)O2)[C@H](c2ccc(Cl)cc2)O1	none
CS(=O)(=O)c1ccc(Oc2ccc(-c3nnco3)cc2)c([N+](=O)[O-])c1	none
O=C(CNc1cccc2ccccc12)N/N=C/c1ccc(C(=O)O)cc1	none
CCOc1ccc(C(=O)Nc2nnc(NC(=S)Nc3ccccc3)s2)cc1	none
COc1ccc(-n2nc3c(N4CCC(C(=O)NC5CCCCC5)CC4)nnc(C)c3c2C)cc1	Peg3 promoter 71, HIF-2a block 65 | HIF-2a conf inactive | HIF-1a cs 60
Cc1ccc(C(=O)OCn2ncc(Cl)c(Cl)c2=O)cc1	TWEAK Fn14 block 106, KKLEB cytotox -94, Peg3 promoter 102, HIF-2a block 92, TROY signal inh 68, CF NFkB inh 92 | HIF-2a conf 98 | HIF-1a cs 107
CC(C)COC(=O)N1CCN(S(=O)(=O)c2ccc3c(c2)CCC3)CC1	none
CCN(c1ccccc1)S(=O)(=O)c1ccc(Cl)c(NC(=O)Nc2ccc(Cl)cc2C#N)c1	none | Mdm2-MdmX confirm 103
COc1ccccc1N1CCN(/N=C/c2cc(OC)c(OC(C)=O)c(OC)c2)CC1	none
CC(Sc1nccn1C)C(=O)NC1(C#N)CCCCC1 (configuration not stated)	none
CCOc1ccc(Br)cc1S(=O)(=O)Nc1ccc(C(=O)OCC(=O)N(C)c2ccccc2)cc1	none
C=CCNC(=S)N/N=C/c1cccc([N+](=O)[O-])c1	none
Cc1noc(C)c1C(=O)Nc1nc(-c2ccc(F)c(F)c2)cs1	none
CCN1CCN(CCNC(=O)c2ccc(/C=C3/Sc4ccccc4N(Cc4cccc(Cl)c4)C3=O)cc2)CC1	Peg3 promoter 96.6, TROY signal inh 83.3 | Mdm2-MdmX confirm 102.2
CC(C)NCC(O)Cn1c2c(c3ccccc31)CCc1c-2cnn1-c1ccccc1 (configuration not stated)	Peg3 promoter 104, HIF-2a block 41 | HIF-2a conf inactive | HIF-1a cs 105
Cc1cc(C)cc(OCC(=O)NCC2CCCO2)c1 (configuration not stated)	TWEAK Fn14 block 89, HIF-2a block 52, TROY signal inh 73 | HIF-2a conf 69 | HIF-1a cs 70
CN1CCN(Cc2nc3ccccc3c(=O)n2Cc2nc(-c3ccc4ccccc4c3)cs2)CC1	Peg3 promoter 105, HIF-2a block 62 | HIF-2a conf inactive | HIF-1a cs 106
CCn1c(C)nc2cc(C(=O)NNC(=O)c3ccc(Cl)nc3)ccc21	none
CCOC(=O)c1c(NC(=O)CN2C(=O)C(=O)N(C(C)C)C2=O)sc(C)c1CC	none
COc1ccccc1-[n+]1c(C)cc(/C=C2\Sc3ccccc3N2C)cc1C	TWEAK Fn14 block 89.2, Peg3 promoter 67.3, HIF-2a block 57.4, TROY signal inh 81.7 | Mdm2-MdmX confirm 103.2
Cc1cccc(CSC(Nc2ccc(F)cc2)=C(C#N)C#N)c1	TWEAK Fn14 block 64, Peg3 promoter 62 | Mdm2-MdmX confirm 94
CCCc1cc(=O)[nH]c(SCC(=O)N2N=C(c3ccc(Cl)cc3)CC2c2ccco2)n1 (configuration not stated)	TWEAK Fn14 block 69, HIF-2a block 40 | HIF-2a conf inactive | HIF-1a cs 82
Cc1nc2cc(-c3ccccc3)nn2c(C)c1CCC(=O)N1CCN(c2ccccc2)CC1	HIF-2a block 68.9 | HIF-2a conf 79.0 | HIF-1a cs 52.9
COc1cc(/C=C/C(=O)c2ccc(C)c([N+](=O)[O-])c2)cc(OC)c1O	TWEAK Fn14 block 69, Peg3 promoter 63, HIF-2a block 47 | HIF-2a conf inactive | HIF-1a cs inactive
Cc1cc(C)c2sc(N(CCCN(C)C)C(=O)c3ccc(S(=O)(=O)N4CCc5ccccc5C4)cc3)nc2c1	KKLEB cytotox -78, Peg3 promoter 96, HIF-2a block 63 | HIF-2a conf 57 | HIF-1a cs 100
NNC(=O)CCN1CCCCC1	TWEAK Fn14 block 86, HIF-2a block 69, TROY signal inh 70 | HIF-2a conf inactive | HIF-1a cs inactive
COc1ccccc1C1/C(=C(/O)c2cnn(-c3ccccc3)c2C)C(=O)C(=O)N1CCN(C)C (configuration not stated)	none
C#CCN(C[C@@H]1[C@@H](OC(=O)NCc2ccco2)[C@@H](OC(=O)NCc2ccco2)CN(C(=O)OC(C)C)N1C(=O)OC(C)C)S(=O)(=O)c1ccc(C)cc1	HIF-2a block 44 | HIF-2a conf inactive | HIF-1a cs 89
Nc1ccc2oc(-c3cc(Br)ccc3Cl)nc2c1	HIF-2a block 61.4 | HIF-2a conf 89.7 | HIF-1a cs inactive
Cc1ccc(C2C(C#N)=C(N)N(c3ncn[nH]3)C3=C2C(=O)CC(C)(C)C3)cc1 (configuration not stated)	HIF-2a block 44 | HIF-2a conf inactive | HIF-1a cs inactive
CC1=C(C(=O)Nc2ccc([N+](=O)[O-])cc2)C(c2cccc(C(F)(F)F)c2)NC(=S)N1c1ccccc1 (configuration not stated)	Peg3 promoter 88, HIF-2a block 56 | HIF-2a conf inactive | HIF-1a cs 60
O=c1c2ccccc2nc(/C=C/c2ccc([N+](=O)[O-])o2)n1CCCO	Peg3 promoter 104, HIF-2a block 80 | HIF-2a conf 54 | HIF-1a cs 106
CCCCCCCn1c(NC(=O)CC)nc2ccccc21	none
Cc1cccc(Oc2sc(C(=O)c3ccccc3)c(N)c2C#N)c1	HIF-2a block 43 | HIF-2a conf inactive | HIF-1a cs inactive
Cc1ccc(N2C(=O)CC(NNc3nc4ccccc4s3)C2=O)cc1 (configuration not stated)	none
COC(CNC(=O)c1cccnc1)OC	none
COc1cc(OC)nc(-n2ncc(Br)c(Br)c2=O)n1	TWEAK Fn14 block 103, KKLEB cytotox -94, Peg3 promoter 104, HIF-2a block 92, TROY signal inh 63, CF NFkB inh 91 | HIF-2a conf 100 | HIF-1a cs 106
